Screen size: about 310,000 compounds; about 14,000 (4.5%) showed an effect of 50% or more. Effects have a minus sign here. The entries come from a sample that favours strong results as a whole.
target: human ether-à-go-go-related gene (hERG) potassium channel (human, UniProt Q12809); experiment: primary screen, population patch clamp on CHO cells stably expressing hERG; higher = less effect of the substance
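Note: peak tail current of the secondary pulse compared with the same well before compound.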

human ether-à-go-go-related gene (hERG) potassium channel, sequence (Q12809 whole entry, looked up): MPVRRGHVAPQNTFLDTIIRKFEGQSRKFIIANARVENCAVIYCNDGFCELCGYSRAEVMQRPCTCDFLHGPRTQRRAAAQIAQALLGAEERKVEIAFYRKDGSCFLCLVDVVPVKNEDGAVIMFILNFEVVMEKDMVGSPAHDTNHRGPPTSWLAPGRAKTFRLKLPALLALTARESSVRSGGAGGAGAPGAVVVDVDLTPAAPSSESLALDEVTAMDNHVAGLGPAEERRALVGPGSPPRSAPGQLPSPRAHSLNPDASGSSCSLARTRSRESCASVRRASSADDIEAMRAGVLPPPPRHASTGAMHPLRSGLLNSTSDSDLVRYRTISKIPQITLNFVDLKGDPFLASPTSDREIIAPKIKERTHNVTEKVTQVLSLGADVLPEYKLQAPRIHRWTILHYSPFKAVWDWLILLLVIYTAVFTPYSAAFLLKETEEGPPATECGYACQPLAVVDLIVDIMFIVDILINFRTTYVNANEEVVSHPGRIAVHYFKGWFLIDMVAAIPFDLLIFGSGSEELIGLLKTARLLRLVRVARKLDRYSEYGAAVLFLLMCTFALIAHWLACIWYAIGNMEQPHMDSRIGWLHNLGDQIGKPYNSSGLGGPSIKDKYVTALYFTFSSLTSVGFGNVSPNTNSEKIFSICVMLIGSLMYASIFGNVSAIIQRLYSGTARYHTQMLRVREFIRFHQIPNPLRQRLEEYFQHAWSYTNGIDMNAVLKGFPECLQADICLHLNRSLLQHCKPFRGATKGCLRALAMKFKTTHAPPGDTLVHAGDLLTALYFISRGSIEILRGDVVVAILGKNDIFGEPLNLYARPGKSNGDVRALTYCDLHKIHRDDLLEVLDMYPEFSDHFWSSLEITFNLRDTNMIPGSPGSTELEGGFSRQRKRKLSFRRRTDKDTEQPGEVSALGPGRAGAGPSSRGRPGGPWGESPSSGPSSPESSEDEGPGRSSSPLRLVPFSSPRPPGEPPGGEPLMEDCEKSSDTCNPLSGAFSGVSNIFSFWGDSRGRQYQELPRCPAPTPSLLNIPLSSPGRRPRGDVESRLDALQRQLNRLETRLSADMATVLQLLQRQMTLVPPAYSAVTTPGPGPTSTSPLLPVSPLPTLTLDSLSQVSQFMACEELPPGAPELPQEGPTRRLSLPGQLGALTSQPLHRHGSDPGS

| Structure (SMILES) | hERG current change (%, negative = inhibition) at 10uM |
| --- | --- |
| Cc1ccc(S(=O)(=O)N2CCCC2CNC(=O)C(=O)NC2CCCC2)cc1 (centres unmarked) | -40.3% |
| O=S(=O)(Cc1ccccc1)N1CCn2c(nc3ccccc32)C1 | 9.91% |
| COc1ccccc1-c1nnc(C2CCN(S(=O)(=O)c3ccc([N+](=O)[O-])cc3)CC2)o1 | -74.6% |
| Cc1ccc(-c2nn(-c3ccc(F)cc3)cc2C(=O)NC2CCC(O)CC2)cc1 (centres unmarked) | 14.4% |
| Cc1ccc(NC(=O)Cn2ccsc2=N)cc1S(=O)(=O)N(C)C.Cl | -13.4% |
| Cc1ccc2c(c1)C(c1ccccc1)N(C(=O)c1cc3ccccc3oc1=O)CC(=O)N2 (centres unmarked) | -65.1% |
| O=C1CC2OCC=C3CN4CCC56c7cc([N+](=O)[O-])ccc7N1C5C2C3CC46 (centres unmarked) | -22.4% |
| CCCOc1ccc(/C=C2\SC(N)=NC2=O)cc1OC | 3.66% |
| CCOCCCNc1c(CC)c(C)c(C#N)c2nc3ccccc3n12 | -42.3% |
| O=C(CN1C(=O)NC2(CCCc3ccccc32)C1=O)c1ccc(Br)cc1 (centres unmarked) | -20.4% |
| CC(C)c1cc(CNC(=O)C2CCC(=O)N(CCc3ccc(Cl)cc3)C2)on1 (centres unmarked) | -68.1% |
| O=C(CSCc1cccc(CSCC(=O)Nc2ccccc2)n1)Nc1ccccc1 | -67% |
| Cc1ccc(-c2nn(-c3ccccc3)cc2C(=O)NCC2CCCO2)cc1 (centres unmarked) | -25.8% |
| CSc1ncccc1C(=O)Nc1ccc(C)cn1 | 0.536% |
| CCc1ccc(NC(=S)NC2CC3CCCC(C2)N3Cc2cccs2)cc1 (centres unmarked) | -20.4% |
| COc1ccc(CN2CCN(CCCc3ccccc3)C(CCO)C2)c(OC)c1 (centres unmarked) | -72.9% |
| Cn1c(NN)nc2sc3c(c2c1=O)CC(C)(C)OC3 | 9.89% |
| Cc1cccc(NC(=O)c2cc3c([nH]c4ccccc43)c(C)n2)c1C | 11.6% |
| Clc1ccc2[nH]c3c(NCCN4CCOCC4)ncnc3c2c1 | -61.8% |
| CC(=C1C(=O)c2ccccc2C1=O)N1CCN(c2ccc(F)cc2)CC1 | -69.8% |
| O=c1[nH]c(CN2CCCC2)nc2sc3c(c12)CCC3 | 20.5% |
| CN1CCN(c2c(F)cc([N+](=O)[O-])c(N)c2Br)CC1 | -45.3% |

| Structure (SMILES) | hERG current change (%, negative = inhibition) at 10uM |
| --- | --- |
| O=C(COC(=O)c1c(F)cccc1Cl)NC(=O)Nc1ccc2c(c1)OCCO2 | 12.4% |
| O=C(c1ccc([N+](=O)[O-])cc1)N1CCC(n2nnc3cc(F)ccc32)CC1 | -71.9% |
| CCCN1CCN(C(=S)Nc2ccc([N+](=O)[O-])cc2)CC1 | -52.1% |
| O=C(CCC(=O)c1ccc(F)cc1)Nc1ccccc1Cl | 1.71% |
| Cc1nc(N2CCN(C(=O)CCC(=O)O)CC2)c2c(C)c(C)sc2n1 | -1.2% |
| O=C(NC1CC1)C1CCN(C(=O)c2ccc(Cl)cc2)CC1 | 19.8% |
| COC(=O)c1cc(C(=O)OC)cc(N2C(=O)CC(NNC(=O)c3ccc(C)cc3)C2=O)c1 (centres unmarked) | -11.5% |
| COc1cccc(CNC(=O)CCC2CCCN(C(=O)Cc3ccccc3F)C2)c1 (centres unmarked) | -7.61% |
| CCC(=O)c1ccc(OCC(=O)OCC(=O)c2c(N)n(C)c(=O)n(C)c2=O)cc1 | 5.93% |
| CCOc1ccccc1CN1CCN(Cc2ccc3cccc(OC)c3n2)CC1CCO (centres unmarked) | -55.5% |
| COc1ccc(C2=C(C=Nc3c(C)n(C)n(-c4ccccc4)c3=O)C(c3ccccc3C)c3ccccc3O2)cc1OC (centres unmarked) | 11.7% |
| CCN(CC)CCNC(=O)c1ccc(CS(=O)(=O)c2ccccc2C)o1 | -24% |
| Cc1c(C)n(CC(O)CNCCO)c2ccccc12.O=C(O)C(=O)O (centres unmarked) | 5.33% |
| CC(C)O.CCc1nnc(NS(=O)(=O)c2ccc(NC(=O)C(c3ccccc3)c3ccccc3)cc2)s1 | 2.36% |
| O=C(NCCCn1ccnc1)/C(=C\c1cccnc1)NC(=O)c1ccco1 | -0.164% |
| Nn1c(SCC(=O)Nc2ccc(S(N)(=O)=O)cc2)nnc1C(F)(F)F | 0.037% |
| COc1ccc(C(=O)c2c(C)oc3ccc(O)c(CN4CCOCC4)c23)cc1 | -29.5% |
| CC(=O)c1cccc(CN2CCC(n3nccc3NC(=O)CCCc3ccccc3)CC2)c1 | -37.8% |
| Cc1cccc(N=CC=C2OC(C)(C)C(C)(C)O2)c1 | 3.43% |
| CC(CCc1ccco1)NC(=O)c1cc2c(-c3ccccc3F)nn(C)c2s1 (centres unmarked) | -5.86% |
| COc1cc2nc(SCC(=O)NCc3ccco3)n(Cc3ccc(Cl)cc3)c(=O)c2cc1OC | -3.17% |
| C/C(=N\OCC(=O)NC12CC3CC(CC(C3)C1)C2)c1cc2ccccc2o1 | 5.38% |

| Structure (SMILES) | hERG current change (%, negative = inhibition) at 10uM |
| --- | --- |
| Oc1c(/C=C/C=C/C=Nc2ccccc2)sc(=S)n1Cc1ccccc1 | -5.14% |
| Cn1c(CN2CCN(c3ccc(Cl)cc3)CC2)nc2ccccc21 | -14.3% |
| CN1CCC(=O)N([C@H](CSc2ccc(Br)cc2)Cc2ccccc2)CC1 | -64.8% |
| O=C1C2CC=C(Cl)CC2C(=O)N1CCC[n+]1cccc2ccccc21 (centres unmarked) | 8.95% |
| CC(C)N(Cc1ccc(F)cc1)C(=O)c1cc2ccccc2oc1=O | 19.5% |
| O=C(Cn1c(=O)c2sccc2n(Cc2ccc([N+](=O)[O-])cc2)c1=O)NCCc1ccccc1 | -49% |
| COc1ccc(NC(=O)/C(N=Nc2cc(S(=O)(=O)Nc3ccc(OC)cc3)ccc2OC)=C(\C)O)cc1 | 24.2% |
| CC1CC(C)CN(C(=O)CCc2ccccc2)C1 (centres unmarked) | -2.16% |
| Cc1nn(-c2ccccc2)c(N2CCCC2)c1/C=N/NC(=O)c1ccccc1O | -2.88% |
| Cc1oc(-c2ccccc2F)nc1CN1CCC(C(=O)NCCC2=CCCCC2)CC1 | -71.8% |
| CC(=O)c1cccc(CN2CCC(n3nccc3NC(=O)CCc3ccccc3)CC2)c1 | -25.1% |
| CC(C)C1Oc2ccccc2N(CC(=O)N(Cc2ccccn2)C2CC2)C1=O (centres unmarked) | -13.6% |
| CCOc1ccc(-n2c(SCC(=O)Nc3nccs3)nnc2-c2ccoc2C)cc1 | -56.1% |
| O=P(C1=C(N2CCOCC2)/C(=C\c2ccccc2)CC1)(N1CCOCC1)N1CCOCC1 | -25.3% |
| Cc1ccc(C)c(-c2ccc(=O)n(Cc3c(F)cccc3Cl)n2)c1 | 3.88% |
| Cc1nc2ccccc2c2oc(C(=O)N3CCN(C(=O)c4ccco4)CC3)cc12 | -46.7% |
| CCOC(=O)N1CCN(Cc2nc(-c3ccc(C)cc3)no2)CC1 | -17.6% |
| O=C(C[n+]1cccc(NC(=O)c2ccccc2)c1)c1ccc(NC(=O)c2ccccc2)cc1.[Br-] | 1.37% |
| O=C(CC1C(=O)NCCN1CC1CCCCC1)NCCc1ccc(F)cc1 (centres unmarked) | -51.6% |
| O=C(C[n+]1cc(Br)cc2ccccc21)c1ccc(Cl)cc1.[Br-] | -49.8% |
| Fc1ccc(-c2csc3ncnc(N4CCN(Cc5ccccc5)CC4)c23)cc1 | -2.14% |
| C=CCSc1nc(=O)n2ccc(C)cc2n1 | -22.9% |

| Structure (SMILES) | hERG current change (%, negative = inhibition) at 10uM |
| --- | --- |
| COc1cccc(CC(NC(C)=O)C(=O)NC2CCN(c3c(Cc4ccccc4)c(C)nc4ncnn34)CC2)c1 (centres unmarked) | -0.458% |
| COC(=O)c1c(-c2ccc(F)cc2)csc1NC(=O)c1ccco1 | 22.9% |
| Cc1cccnc1NC(=O)CN1C(=O)NC(C)(c2ccc3ccccc3c2)C1=O (centres unmarked) | -14% |
| CC(=O)c1c(C)[nH]c(C(=O)OCc2cc(=O)n3cc(Br)ccc3n2)c1C | -3.69% |
| CCCOc1ccc(Cn2c(O)cc(=O)[nH]c2=O)cc1 | 14.1% |
| CC(C)c1ccc(-c2csc3ncnc(N4CCN(C)CC4)c23)cc1 | -21.6% |
| COc1ccccc1OCC(=O)NCC(c1cccs1)N1CCOCC1 (centres unmarked) | -4.48% |
| COCC1CCN(Cc2nc(COc3ccccc3)no2)C1 (centres unmarked) | 12.3% |
| CCOc1ncccc1C(=O)OCC(=O)Nc1cc(S(=O)(=O)N(CC)CC)ccc1C | -42.8% |
| Cc1cccc(CN2CCC(Oc3ccc(C(=O)N4CCCCC4)cc3)CC2)c1 | -21.9% |
| CCCN(CCC)CCCNc1ccc(C(=O)Nc2cccc(OC)c2)cc1[N+](=O)[O-].Cl | -76.3% |
| COc1ccc(C(CNC(=O)c2cc(C)on2)N(C)C)cc1 (centres unmarked) | 22.1% |
| CC(=O)c1ccc(S(=O)(=O)Nc2cc3c(cc2C(C)=O)OCO3)cc1 | 21.2% |
| CCOc1ccccc1NC(=O)C(NCCN(C)C)c1ccccc1.O=C(O)C(=O)O (centres unmarked) | -76.4% |
| CC1CCc2c(sc3ncnc(N4CCOCC4)c23)C1 (centres unmarked) | -16.6% |
| O=C(OCC(=O)N1CCCCCC1)c1ccc([N+](=O)[O-])cc1Cl | 8.47% |
| Cc1ccc(C(=O)Nc2ccc(S(=O)(=O)N3CCOCC3)cc2)cc1Br | 3.46% |
| O=C(CSCC(=O)N1CCOCC1)Nc1nc(-c2ccccc2)cs1 | -14.8% |
| Cc1ccc(-n2ncc3c(NCC4CCCO4)ncnc32)c(C)c1 (centres unmarked) | 12.9% |
| [N-]=[N+]=NC[C@H](Cc1ccccc1)N1CC[C@@H](NC(=O)OCc2ccccc2)CCC1=O | -52.5% |
